{
  "source": "PubChem BioAssay AID1259398",
  "about": "(Fisher Drug Discovery Resource Center, 2018)",
  "note": "Where “and” joins values, the source holds several entries; their conditions need not be identical. Identical values can stand only once. In all, about 290,000 compounds went through this assay and about 230 (0.079%) were called active. The sample as a whole holds a higher share of actives than the screen did. Unmarked numbers belong to inactive results. Rule as the data show it: active = inhibition above about 40%; inactive = the rest.",
  "data": [
    {"target": "Cyclic GMP-AMP synthase (Homo sapiens) (UniProt Q8N884)", "sequence (Q8N884 whole entry, looked up)": "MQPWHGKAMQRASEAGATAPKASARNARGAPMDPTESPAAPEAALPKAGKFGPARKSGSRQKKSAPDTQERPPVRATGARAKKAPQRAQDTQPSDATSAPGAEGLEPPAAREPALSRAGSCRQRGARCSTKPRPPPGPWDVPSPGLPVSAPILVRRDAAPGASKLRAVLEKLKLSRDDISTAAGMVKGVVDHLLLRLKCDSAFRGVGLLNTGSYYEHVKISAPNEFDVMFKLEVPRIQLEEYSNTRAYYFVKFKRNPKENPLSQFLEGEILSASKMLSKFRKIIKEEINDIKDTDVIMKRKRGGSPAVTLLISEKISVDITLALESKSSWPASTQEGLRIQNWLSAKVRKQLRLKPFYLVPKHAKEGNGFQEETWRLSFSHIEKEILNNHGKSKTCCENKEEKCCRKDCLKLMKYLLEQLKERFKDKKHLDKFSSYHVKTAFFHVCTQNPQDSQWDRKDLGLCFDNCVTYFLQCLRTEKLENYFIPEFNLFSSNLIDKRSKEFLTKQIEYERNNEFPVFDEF", "experiment": "Primary biochemical luminescence assay for human cyclic GMP-AMP synthase inhibitors (AID 1259398);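 also: 0% = vehicle reaction and 100% = reaction without DNA for no activity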", "conditions": "recombinant h-cGAS, ATP depletion, Kinase-Glo luminescence; at 12.5 µM; hits give high values", "values": [
      {"molecule": "OC(COCc1ccco1)CN(Cc1ccccc1)C1CC1", "note": "(stereo not given)", "inhibition": "1.45%"},
      {"molecule": "COc1cc(S(=O)(=O)Nc2c(F)cccc2F)cc(C(=O)O)c1OC", "inhibition": "9.01%"},
      {"molecule": "COCCCN(CC(=O)N(Cc1ccc2c(c1)OCO2)Cc1cccs1)C(=O)C1C[C@H]1c1ccccc1", "note": "(stereo not given in full)", "inhibition": "-8.64%"},
      {"molecule": "COc1ccc(-c2nc3ccccc3c(=O)n2Cc2ccc(F)cc2)c(OC)c1OC", "inhibition": "-5.68%"},
      {"molecule": "Cc1noc(C)c1S(=O)(=O)N1CCCC1c1ccccn1", "note": "(stereo not given)", "inhibition": "-4.73%"},
      {"molecule": "CCC(C(=O)N1CCN(C(C(=O)Nc2cccc(Cl)c2)C2CCCC2)CC1)c1ccccc1", "note": "(stereo not given)", "inhibition": "-0.887%"},
      {"molecule": "CC[N+](C)(CC)CCC[n+]1c(-c2ccccc2)c2cc(N)ccc2c2ccc(N)cc21", "inhibition": "57.3% (active)"},
      {"molecule": "Cc1ccc(Nc2nc(N3CCN(c4ccc(F)cc4)CC3)nc3nccnc23)c(C)c1", "inhibition": "-2.31%"},
      {"molecule": "CC(C)CSc1nc2c(c(=O)n(C)c(=O)n2C)n1CC=Cc1ccccc1", "inhibition": "-0.843%"},
      {"molecule": "Nc1cc(-c2cccc(Cl)c2)nn1-c1ccc(C(=O)N2CCOCC2)cc1", "inhibition": "-3.59%"},
      {"molecule": "Nc1ccc(NC(=S)NCc2ccco2)cc1[N+](=O)[O-]", "inhibition": "-4.64%"},
      {"molecule": "COc1cc(C(=O)Nc2oc3ccccc3c(=O)c2-c2ccccc2)cc(OC)c1OC", "inhibition": "-4.49%"},
      {"molecule": "O=C(C=Cc1ccc(Br)o1)NC1CCCCCC1", "inhibition": "-5.99%"},
      {"molecule": "Cc1cccc(-n2ccc3nc(N4CCCCC4)ncc3c2=O)c1", "inhibition": "-4.1%"},
      {"molecule": "CN(CCCOc1ccccc1Cl)C(=O)C1(N)CC1", "inhibition": "-6.84%"},
      {"molecule": "CCc1ccc(C2C(C#N)C(=N)SC(=N)C2C#N)cc1", "note": "(stereo not given)", "inhibition": "-0.735%"},
      {"molecule": "Cc1cc(C)n(CC2CCN(C(=O)C3CCN(S(C)(=O)=O)CC3)CC2)n1", "inhibition": "-9.09%"},
      {"molecule": "COC(=O)c1c(C)[nH]c(C(=O)N2CCCC2c2ccc(OC)cc2)c1C", "note": "(stereo not given)", "inhibition": "-3.09%"},
      {"molecule": "Cc1cccc(Cn2cccc2CN(Cc2ccc(F)cc2)C2CCCCC2)c1", "inhibition": "-1.66%"},
      {"molecule": "NC(=O)COc1ccc(C(=O)N2CCCC2CCc2ccccc2)cc1", "note": "(stereo not given)", "inhibition": "-3.77%"},
      {"molecule": "COc1cccc(CSc2nnc(CNC(=O)Nc3cc(C(F)(F)F)cc(C(F)(F)F)c3)n2-c2ccc(C)cc2)c1", "inhibition": "-18%"},
      {"molecule": "CCOc1cc(Br)cc(/C=N\\Nc2nc(N3CCCCC3)nc(N3CCCCC3)n2)c1O", "inhibition": "-5.11%"},
      {"molecule": "CN(Cc1nc2ccccc2n1C)C(=O)[C@H]1CCCO1", "inhibition": "-5.26%"},
      {"molecule": "Cn1cnnc1Sc1ccc(Cl)cc1NC(=O)C1CCCCC1", "inhibition": "-8.95%"},
      {"molecule": "C=CCNCc1cnc(S(=O)(=O)Cc2ccc(F)cc2)n1C(C)C", "inhibition": "-5.49%"},
      {"molecule": "Fc1cc(F)cc(-c2cncc(COc3ccc(F)cc3F)c2)c1", "inhibition": "1.15%"},
      {"molecule": "CC(C)C(=O)N1CCC1(C)C(=O)Nc1ccccn1", "note": "(stereo not given)", "inhibition": "-6.44%"},
      {"molecule": "CC(C)(C)c1cc2nc(-c3ccccc3)cc(C(=O)NC3CCCCNC3=O)n2n1", "note": "(stereo not given)", "inhibition": "1.91% and -3.83%"},
      {"molecule": "O=c1c(O)c(Br)ccc2c(Br)c(O)c(O)c(O)c12", "inhibition": "70.1% (active)"},
      {"molecule": "O=C(NCc1n[nH]c(=S)n1C1CC1)c1noc2c1CCCC2", "inhibition": "-5.91%"},
      {"molecule": "CC1c2ccsc2CCN1C(=O)Cc1csc(-c2ccsc2)n1", "note": "(stereo not given)", "inhibition": "-10.7%"},
      {"molecule": "O=C(OCC(=O)N1CCCC1c1ccc(Cl)c(Cl)c1)C1CCOC1", "note": "(stereo not given)", "inhibition": "-2.27%"},
      {"molecule": "COCCNC(=O)Cn1nc2c(c1NC(=O)Cc1ccc(F)cc1)CSC2", "inhibition": "-6.17%"},
      {"molecule": "O=C(NC1CCN(c2ccccc2C(=O)NCc2cccc(C(F)(F)F)c2)CC1)c1ccccc1F", "inhibition": "-3.47%"},
      {"molecule": "CS(=O)(=O)N1CCC(C(=O)NCc2cc(-c3ccc4c(c3)OCCO4)on2)CC1", "inhibition": "-5.92%"},
      {"molecule": "CC(=O)c1[nH]c(C)c(C(=O)N2CCCCC2CCc2ccccn2)c1C", "note": "(stereo not given)", "inhibition": "-5.8%"},
      {"molecule": "CCOC(=O)c1cc(-c2ccccc2)sc1NC(=O)CC1CCCC1", "inhibition": "-6.75%"},
      {"molecule": "COc1cccc(C2Nc3ccccc3N=C3CC(C)(C)CC(=O)C32)c1OC", "note": "(stereo not given)", "inhibition": "-3.94%"},
      {"molecule": "O=C1CN(C(=O)C2CCCC2)CC(O)CN1Cc1cccc(F)c1", "note": "(stereo not given)", "inhibition": "11.5%"},
      {"molecule": "COc1ccc(-n2nnnc2SCCC#N)cc1", "inhibition": "-7.16%"},
      {"molecule": "Cc1c(C(=O)N2CCC(Cc3ccccc3)CC2)cnc2c(-c3cccc(C(F)(F)F)c3)cnn12", "inhibition": "-4.43%"},
      {"molecule": "COc1nc(C)cc(C)c1CNC(=O)C(=O)N1CCc2ccccc21", "inhibition": "4.25%"},
      {"molecule": "CCC(C(=O)N(CC(=O)N1CC(=O)N(c2cccc(Cl)c2C)C1)Cc1ccco1)c1ccccc1", "note": "(stereo not given)", "inhibition": "-7.01%"},
      {"molecule": "COc1ccccc1OC1CCN(C(=O)CCC2(Cc3ccccc3)CCC(=O)N2)CC1", "note": "(stereo not given)", "inhibition": "-5.11%"},
      {"molecule": "O=C(CCNC(=O)C1CC2(CCNCC2)CN1)Nc1nccs1", "note": "(stereo not given)", "inhibition": "-7.06%"},
      {"molecule": "C=CC(=O)Nc1ccc2ncnc(Nc3ccc(OCc4cccc(F)c4)c(Cl)c3)c2c1", "inhibition": "43.2% (active)"},
      {"molecule": "COc1cc(CN(C)C(=O)c2cc(N3CCN(c4cccc(C(F)(F)F)c4)CC3)nc3ccccc23)cc(OC)c1OC", "inhibition": "-6.59%"},
      {"molecule": "COc1cc(=O)n(-c2ccccc2C)nc1C(=O)NC(c1ccccc1)c1ccccc1", "inhibition": "-0.757%"},
      {"molecule": "Cn1cc(CN2CCN(c3ccc(Cl)cn3)CC2)c(-c2ccc3c(c2)OCCO3)n1", "inhibition": "-7.9%"},
      {"molecule": "O=C(NNc1cccc(Cl)c1)[C@@H]1CCCN1c1nccc(Nc2ccccc2)n1", "inhibition": "-0.74%"},
      {"molecule": "Cc1ccsc1C(=O)N1CCCC(CNC(=O)c2ccc(-c3ccccc3)cc2)C1", "note": "(stereo not given)", "inhibition": "-7.02% and -6.34%"},
      {"molecule": "CCc1nnc(CNc2cc(Cl)ccc2F)n1C", "inhibition": "-5.8%"},
      {"molecule": "COc1cccc(CN2CCC(C(=O)NC(c3cccc(OC)c3)c3ccccn3)CC2)c1", "note": "(stereo not given)", "inhibition": "-3.62%"},
      {"molecule": "Cc1ccc(Nc2nc(Nc3cccc(F)c3)nc3nccnc23)cc1Cl", "inhibition": "-0.96%"},
      {"molecule": "CC(NC(=O)c1ccc(Br)cc1F)C(=O)N1CCOCC1", "note": "(stereo not given)", "inhibition": "-5.97%"},
      {"molecule": "C=CCNc1ccccc1C(=O)N1[C@@H]2CC[C@H]1CC(O)C2", "note": "(stereo not given in full)", "inhibition": "-2.12%"},
      {"molecule": "O=C(CSc1nc(=O)n(CCCN2CCOCC2)c2c1CCC2)N1CCc2ccccc21", "inhibition": "-6%"},
      {"molecule": "Cc1noc(C)c1CN1CCN2C=C(C(=O)NC3CCc4ccccc43)OC2=NC1=O", "note": "(stereo not given)", "inhibition": "-7.38%"},
      {"molecule": "CS(=O)(=O)c1ccc(-c2ccc(NS(=O)(=O)c3cccs3)cc2)nn1", "inhibition": "-9.35%"},
      {"molecule": "Cc1ccc(NC(=O)C2C(C=C(Cl)Cl)C2(C)C)cc1", "note": "(stereo not given)", "inhibition": "-4.28%"},
      {"molecule": "CCCCS(=O)(=O)N1CCCN(c2nc(CCC)nc3onc(-c4cccc(C(F)(F)F)c4)c23)CC1", "inhibition": "-3.14%"},
      {"molecule": "N#CC1C(=N)SC(=N)C(C#N)C1c1ccco1", "note": "(stereo not given)", "inhibition": "53.9% (active)"},
      {"molecule": "O=C(O)CSc1nnc(CCc2ccccc2)n1-c1cccnc1", "inhibition": "-3.94%"},
      {"molecule": "Cc1ccc(S(=O)(=O)N2CCCC2c2nc3ccccc3[nH]2)c(C)c1", "note": "(stereo not given)", "inhibition": "-4.68%"},
      {"molecule": "CCc1cnc(COc2ccc(OC3CCCCNC3=O)cc2)o1", "note": "(stereo not given)", "inhibition": "-10.1%"},
      {"molecule": "CC1(C)C(c2ccc(Cl)cc2)=[N+]([O-])C(C)(C)C(c2ccc(Cl)cc2)=[N+]1[O-]", "inhibition": "-4.69%"},
      {"molecule": "COCc1nnc2sc(Cc3ccc4c(c3)CCCC4)nn12", "inhibition": "45.2% (active)"},
      {"molecule": "O=C(CCSCc1ccccn1)NCc1ccc(Br)s1", "inhibition": "-8.25%"},
      {"molecule": "COc1ccccc1OC1CN(Cc2cc(C)[nH]n2)C1", "inhibition": "-4.73%"},
      {"molecule": "N#CC1C(=N)SC(=N)C(C#N)C1c1ccnc2ccccc12", "note": "(stereo not given)", "inhibition": "-1.27%"},
      {"molecule": "c1ccc(Cc2nn3c(Cn4cnc5ccccc54)nnc3s2)cc1", "inhibition": "-1.85%"},
      {"molecule": "NC(=O)C1CCCN1C(=O)NC(=O)CSc1ccccc1Cl", "note": "(stereo not given)", "inhibition": "20.8%"},
      {"molecule": "Cn1c(SCC(=O)N2CCN(c3ccccc3)CC2)nnc1C(F)(F)F", "inhibition": "-6.17%"},
      {"molecule": "CCOC(=O)c1[nH]c(C)c(C(=O)C(C)N(CCOC)C(=O)Nc2c(C)cccc2C)c1C", "note": "(stereo not given)", "inhibition": "-3.12%"},
      {"molecule": "O=C(c1cc(Cn2ccc3ccccc32)[nH]n1)N1CCCC1c1nccs1", "note": "(stereo not given)", "inhibition": "-1.07%"},
      {"molecule": "O=C(c1cc(-c2ccccc2F)on1)N1CCc2ccc(O)cc2C1", "inhibition": "-0.786%"},
      {"molecule": "CCCc1c(C(=O)NCc2cccnc2)cnn1-c1ccccc1C", "inhibition": "-8.73%"},
      {"molecule": "N#Cc1ccsc1NC(=O)c1cc(Cl)c2c(c1)OCO2", "inhibition": "0.691%"},
      {"molecule": "Cc1cc(NC(=O)Cc2cccs2)n(-c2nc(-c3cccs3)cs2)n1", "inhibition": "-2.04%"},
      {"molecule": "O=C(Cc1csc(SCC(=O)c2ccccc2)n1)NCCC1=CCCCC1", "inhibition": "7.3%"},
      {"molecule": "CC(=O)N(c1ccccc1)C1C=C(Nc2ccccc2)C(=O)C1", "note": "(stereo not given)", "inhibition": "-10.4%"},
      {"molecule": "Cc1ccc(OC(C)C(=O)N(C)C2CCS(=O)(=O)C2)c(Br)c1", "note": "(stereo not given)", "inhibition": "-12.8% and -9.58%"},
      {"molecule": "O=C(CCC1CCN(C(=O)c2cccc(-n3cccn3)c2)CC1)Nc1ccccc1", "inhibition": "-9.6%"},
      {"molecule": "CC(Cn1cncn1)NC(=O)C1CCN(C)C(=O)C1", "note": "(stereo not given)", "inhibition": "-9.85%"},
      {"molecule": "COCCNC(=O)Cn1nc2c(c1NC(=O)c1cc(OC)cc(OC)c1)CSC2", "inhibition": "-4.38%"},
      {"molecule": "O=C(NCCc1ccccc1)c1cc(NC(=O)C(c2ccccc2)c2ccccc2)ccc1N1CCCCC1", "inhibition": "-3.47%"},
      {"molecule": "C[N+](C)(CCCCCC[N+](C)(C)CCCN1C(=O)c2cccc3cccc(c23)C1=O)CCCN1C(=O)c2cccc3cccc(c23)C1=O", "inhibition": "90.3% (active)"},
      {"molecule": "CC(C)CC(CNc1ccc(S(=O)(=O)N2CCCCC2)cc1[N+](=O)[O-])N1CCOCC1", "note": "(stereo not given)", "inhibition": "-5.16%"},
      {"molecule": "Cc1ccc(/C=C/C(=O)N(C)C(C)c2cccc(S(N)(=O)=O)c2)o1", "note": "(stereo not given)", "inhibition": "-0.284%"},
      {"molecule": "CCOC(=O)c1sc(NC(=O)CCCl)c(C(=O)OCC)c1C", "inhibition": "-5.41%"}
    ]}
  ]
}
